Rows were chosen to be rich in hits. Some 20% of all compounds tested hit in one or more screens of this group.
Pf growth 48h – Primary qHTS for delayed death inhibitors of the malarial parasite plastid, 48 hour incubation | P. falciparum luciferase growth in erythrocytes, 48 h | Potency, µM (doses to about 28.7 µM), hits mostly inhibitors | AID 504832, 2011 | 5.9% of 310,000 active
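A one-generation exposure of luciferase-tagged malaria parasites in RPMI 1640/Albumax erythrocyte culture, 37 C and 5% CO2. Inhibition is inferred from decreased luminescence after adding detection reagent.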
Shiga toxin inh – A qHTS for Small Molecule Inhibitors of Shiga Toxin | Vero cells, Shiga toxin protein synthesis inhibition reporter | inhibition, % at 38.7 µM | 9.2% of 290,000 active | AID 2315, 2010; in the data active = inhibition mostly above about 28%, no sharp cut-off; inactive = mostly below about 43%
CHX counter – Cycloheximide Counterscreen for Small Molecule Inhibitors of Shiga Toxin; cell reporter, cycloheximide protein synthesis inhibition counterscreen; max response, %; 12% of 300,000 active; AID 2314, 2010; in the data active = max response mostly above about 13%, no sharp cut-off; inactive = mostly below about 14%; note: read at 38.3 µM for the half of the compounds with a filed dose
Pf growth 96h – Primary qHTS for delayed death inhibitors of the malarial parasite plastid, 96 hour incubation; AID 504834, 2011; 6.9% of 320,000 active; P. falciparum luciferase reporter growth, 96 h; Potency, µM (series often up to 28.7 µM), hits mostly inhibitors
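Erythrocytes infected with luciferase-expressing P. falciparum were dispensed at 2% hematocrit and 0.05% parasitemia (final), then incubated with compounds 96 hours at 37 C in 5% CO2. Luminescence after detection reagent addition reported growth.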
HCMV inh – qHTS Assay for inhibitors of the human cytomegalovirus (HCMV). HFF cells, HCMV-luciferase reporter, 72 h; active compounds read low. activity change, negative = inhibition, % at 57.5 µM. 4.5% of 410,000 active; in the data active = activity change below about -60%; inconclusive = no clear call, values can overlap the other calls; inactive = above about -39%
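Steps: HFFs plated, 16 h 37C; compounds added; HCMV-luciferase added to MOI 1 PFU/cell; 72 h 37C; OneGlo reagent, 5 min room temperature; luminescence read, normalized to controls.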
Hits are given with their value; – = inactive; ? = inconclusive; · = no result given; [ ] = remark or other dose. Unless noted, calls come from the whole dose curve; as a rule, active = well fitted inhibition curve with a large enough effect; inconclusive = small, poorly fitted or top-dose-only effect, or another doubt; inactive = no such curve, though single readings can be large or run the other way.

SMILES | Pf growth 48h | Shiga toxin inh | CHX counter | Pf growth 96h | HCMV inh
CSc1ccc(SC2CN(Cc3ccc(C)cc3)S(=O)(=O)C2)cc1 (configuration not stated) | · | · | · | · | –
Cc1ccc(CNC(=O)c2ccc(NC3=NC4CS(=O)(=O)CC4S3)cc2)cc1 (configuration not stated) | – | – | – | – | -67.6
CCCCSc1cnn(-c2ccccc2)c(=O)c1SCCCC | 12µM | – | – | 12µM | ?
CCn1cnc2c(Nc3cccc(Cl)c3)nc(C#N)nc21 | ? | · | · | ? | –
Cc1cc(C)n2c(Nc3ccc4c(c3)OCCO4)c(-c3ccco3)nc2n1 | · | – | – | 12µM | ·
COc1ccc(NC(=O)Nc2nnc(Cc3ccc(F)cc3)s2)cc1 | ? | – | – | ? | –
CCC(=O)Nc1cc(-c2cn3cccnc3n2)ccc1OC | · | · | · | · | –
CC(C)(C)NC(=O)NC(=O)C[n+]1ccc(Cc2ccc([N+](=O)[O-])cc2)cc1 | 9.28µM | – | – | ? | ?
CCCC[C@]12Cc3c(ccc4ccccc34)C(O1)C1=C(O2)C(=O)c2ccccc2C1=O | 1.51µM | – | – | –[5.75 µM] | ·
Nc1nc(N2CCN(C/C=C/c3ccccc3)CC2)nc2ccccc12 | 12µM | – | – | – | –
CCOc1ccc(N=C(/C(C(=O)C(=O)N2CCOCC2)=C(/O)c2ccccc2)c2ccccc2)cc1 | – | 61.7 | 46.9 | – | –
CCOC(=O)c1cn2ccc(C)cc2n1 | – | 77 | 29 | – | –
Cc1noc(C(=O)NCc2ccccc2)c1Cl | · | – | – | – | –
Cc1noc(C)c1CN(C(=S)NC(C)C)c1ccccc1 | – | – | – | – | –
O=C(NC(=O)N1CCN(C(c2ccccc2)c2ccccc2)CC1)c1ccccc1 | 13.1µM | – | – | ? | –
O=C(O)c1ccc(S(=O)(=O)c2ccc(Sc3ccc(C(=O)O)c(C(=O)O)c3)cc2)cc1 | – | – | – | – | –
CSc1ncccc1C(=O)OCC(=O)Nc1ccc2c(c1)OCO2 | – | 35 | – | – | –
N#C/C(=C\c1ccc(Sc2ccccc2)o1)c1nc2ccccc2[nH]1 | ? | 127 | 41 | 1µM | –
CN(C)c1ccc(C(=O)OCC(=O)c2ccc[nH]2)cc1 | · | · | · | · | –
CCC1CCCCN1CC(=O)c1c(C)[nH]c2cc(C)ccc12 (configuration not stated) | – | – | – | – | –
NC(=S)Nc1ncc(C(F)(F)F)cc1Cl | – | – | – | – | -92
C=CCN1C(=O)CSc2ccc(C(=O)NC(C)c3ccccc3)cc21 (configuration not stated) | – | – | – | 9.3µM | –
Cc1cccc(NC(=O)Nc2ccc(Cl)cc2)n1 | – | 39 | 22 | – | –
O=C(CN1CCN(S(=O)(=O)c2ccc3ccccc3c2)CC1)N1CCc2ccccc2C1 | – | – | – | ? | ?
O=c1c2c([nH]c3ccccc13)CCC2 | ? | – | – | – | –
SMILES | Pf growth 48h | Shiga toxin inh | CHX counter | Pf growth 96h | HCMV inh
COc1ccc2nc(NC(=O)C3COc4ccccc4O3)sc2c1 (configuration not stated) | · | 77 | 30 | – | –
O=C1c2ccccc2CC1Sc1nnc(-c2ccccn2)o1 (configuration not stated) | ? | 75 | 17 | 13µM | –
CS(=O)(=O)c1ccc2nc(NC(=O)c3ccc(NS(=O)(=O)c4ccc(F)c(F)c4)cc3)sc2c1 | – | – | – | ? | –
COc1ccc(N2CCN(CC(=O)Nc3c(C)cccc3C)CC2)cc1 | · | · | · | · | –
O=S1(=O)CCOC[C@H](CC2CCCCC2)N1Cc1ccc(Cl)cc1 | – | – | – | ? | –
COc1ccnc(CS(=O)c2nc3cc(C(O)(F)F)ccc3[nH]2)c1OC (configuration not stated) | – | – | – | – | –
Cc1ccccc1OCC(=O)Nc1ccccc1N1CCC(C)CC1 | ? | – | – | –[5.75 µM] | ?
CCN(CC)C(=O)c1ccccc1NC(=O)CN1C(=O)c2ccccc2C1=O | – | – | – | – | –
CCOC(=O)c1cc(CC)sc1NC(=O)CN1C(=O)C(=O)N(CC(C)C)C1=O | – | · | · | – | –
Cc1cc(Cl)ccc1NC(=O)C1CCCN1C(=O)c1cccs1 (configuration not stated) | – | – | – | – | –
N#Cc1nc(COc2ccc(Cl)cc2Cl)oc1N1CCN(c2ccccc2)CC1 | – | – | – | ? | –
CCOc1cccc(/C=N/NC(=O)c2cc(C3CC3)[nH]n2)c1O | – | – | 18.4 | ? | -90.0
O=c1[nH]c(Cc2ccccc2Cl)nc2ccccc12 | – | – | – | 9.3µM | –
Cc1cc(C(=O)O/N=C(\N)c2ccncc2)ccc1[N+](=O)[O-] | – | 80 | 41 | – | –
COC(=O)c1ccc(COc2ccc3c(c2)CCC3)o1 | – | 117 | 54 | – | –
Cc1cc(C)cc(S(=O)(=O)c2cn(C)c3cc(N4CCCC4)c(F)cc3c2=O)c1 | · | · | · | · | –
